Among the test systems are SK-MEL-2 melanoma; SN12C renal; UO-31 renal; TK-10 renal; ACHN renal; CAKI-1 renal; A498 renal; CCRF-CEM leukemia; MOLT-4 leukemia; SR leukemia; RPMI-8226 leukemia; OVCAR-8 ovarian; OVCAR-5 ovarian; OVCAR-4 ovarian; SK-OV-3 ovarian; IGROV1 ovarian; OVCAR-3 ovarian; HS 578T breast; NCI/ADR-RES ovarian; EKVX NSCLC.
Assay in all cases: NCI-60 one-dose screen, 48 h (100 = growth as untreated, 0 = no growth, -100 = all killed)
Common to all, as to conditions: 10 µM unless noted

This is part of a sample that, as a whole, favours compounds with a hit. Of some 83,000 tested, about 20% had one in any assay.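 Cell lines were cultured in 96-well plates, exposed to a single compound concentration, and assessed for percent growth 48 hours later.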 A number with no mark means an inactive call. Active and inactive are the calls of the source. The calls were made as follows: active = growth percent below 10; inactive = the rest.

Regarding `COc1cc(C2CC(=O)Nc3c2cnn3Cc2ccco2)cc2c1OCCO2` (configuration not stated), the growth in the assay with SK-MEL-2 melanoma is 86.8%; in the assay with SN12C renal, 91.3%; with UO-31 renal, 97%; in the assay with TK-10 renal it was 102%; in the assay with ACHN renal, 93.1%; in the assay with CAKI-1 renal it was 96.9%. The growth in the assay on A498 renal was 64.3%; with CCRF-CEM leukemia it was 111%; in the assay on MOLT-4 leukemia, 65.6%; with SR leukemia it was 8.04% (active); in the assay on RPMI-8226 leukemia, 77.2%; in the assay on OVCAR-8 ovarian it was 101%. Moreover, the growth with OVCAR-5 ovarian was 86.2%; in the assay on OVCAR-4 ovarian, 94.3%; with SK-OV-3 ovarian it was 97.7%; in the assay with IGROV1 ovarian it was 56.3%; with OVCAR-3 ovarian it was 73.9%; in the assay with HS 578T breast, 83.6%. Also, the growth in the assay on NCI/ADR-RES ovarian was 88.9%.

As to `CCOC(=S)SCc1ccc(Cl)cc1`, the growth is 105% in the assay on SK-MEL-2 melanoma; 83.8% in the assay with EKVX NSCLC; 91.1% in the assay with UO-31 renal; 105% in the assay on TK-10 renal; 98.1% in the assay on ACHN renal; 75.8% in the assay on A498 renal. The growth in the assay on CCRF-CEM leukemia is 130%; in the assay with MOLT-4 leukemia, 82.2%; in the assay with SR leukemia, 80.2%; with RPMI-8226 leukemia it was 108%; in the assay on OVCAR-5 ovarian, 95.6%; in the assay on OVCAR-4 ovarian, 95.6%. Further, the growth is 150% with SK-OV-3 ovarian; 104% in the assay with IGROV1 ovarian; 94.4% in the assay on OVCAR-3 ovarian; 107% in the assay with HS 578T breast; 105% with NCI/ADR-RES ovarian.

On to `CCCN(CCC)CN(CCC)CCC`, for which the growth in the assay on SK-MEL-2 melanoma is 108%; with EKVX NSCLC, 98.8%; in the assay on UO-31 renal, 84.8%; with TK-10 renal it was 106%; with ACHN renal, 102%; with CAKI-1 renal, 96.3%. Moreover, the growth with A498 renal was 91.8%; in the assay with MOLT-4 leukemia, 97.1%; with SR leukemia, 101%; in the assay on RPMI-8226 leukemia it was 99.9%; with OVCAR-5 ovarian it was 102%; with OVCAR-4 ovarian it was 117%. In addition, the growth in the assay on SK-OV-3 ovarian was 102%; in the assay on IGROV1 ovarian, 111%; in the assay with OVCAR-3 ovarian it was 92.1%; in the assay with HS 578T breast it was 98.8%; with NCI/ADR-RES ovarian, 105%.

For `O=[N+]([O-])c1c(F)cccc1Nc1cccc(F)c1`, the growth with SK-MEL-2 melanoma was 103%; in the assay with EKVX NSCLC, 103%; with UO-31 renal, 78.3%; in the assay on TK-10 renal, 113%; in the assay on ACHN renal, 101%; with CAKI-1 renal it was 101%. Besides, the growth was 80.8% with A498 renal; 93.8% in the assay with MOLT-4 leukemia; 102% in the assay with SR leukemia; 102% with OVCAR-8 ovarian; 95.9% in the assay with OVCAR-4 ovarian; 114% in the assay on SK-OV-3 ovarian. The growth was 117% in the assay on IGROV1 ovarian, 109% with OVCAR-3 ovarian, 102% with HS 578T breast and 110% in the assay on NCI/ADR-RES ovarian.

As to `CN1/C(=C\C=C\C2=[N+](C)c3ccccc3C2(C)C)C(C)(C)c2ccccc21`, the growth with SK-MEL-2 melanoma was -56.6% (active); with EKVX NSCLC it was 13.3%; with UO-31 renal, 8.16% (active); with TK-10 renal it was 5.75% (active); with ACHN renal, 1.47% (active); in the assay on CAKI-1 renal, 23%. For the same molecule, the growth in the assay with A498 renal was 1.83% (active); in the assay with CCRF-CEM leukemia, 7.62% (active); with MOLT-4 leukemia it was -12.6% (active); in the assay with SR leukemia it was -32.8% (active); with RPMI-8226 leukemia, -8.69% (active); in the assay on OVCAR-8 ovarian, 1.34% (active). In addition, the growth in the assay on OVCAR-5 ovarian was 20.9%; with OVCAR-4 ovarian it was 10.5%; with SK-OV-3 ovarian it was -2.66% (active); with IGROV1 ovarian, 2.4% (active); in the assay on OVCAR-3 ovarian, 2.1% (active); with HS 578T breast it was 23.4%. In addition, in the assay with NCI/ADR-RES ovarian, the growth was 14.3%.

As for `C=CC[N+]1(CCO)CCN=C1CCCCCCCCCCCCC` (configuration not stated), the growth in the assay on SK-MEL-2 melanoma was -64.2% (active); in the assay on EKVX NSCLC, -29.4% (active); in the assay on UO-31 renal, -60.7% (active); with TK-10 renal it was -87% (active); with ACHN renal, -91.9% (active); in the assay on CAKI-1 renal, -47.7% (active). In addition, the growth in the assay with A498 renal was 82.6%; with CCRF-CEM leukemia, -40.6% (active); with MOLT-4 leukemia, -42.6% (active); with SR leukemia, -39.7% (active); in the assay with OVCAR-8 ovarian, -74.3% (active); with OVCAR-5 ovarian it was -94.9% (active). Besides, the growth was -25.9% (active) with OVCAR-4 ovarian; -48.6% (active) with SK-OV-3 ovarian; -82% (active) in the assay with IGROV1 ovarian; -84.4% (active) in the assay on OVCAR-3 ovarian; -36.5% (active) in the assay with HS 578T breast; -62% (active) in the assay with NCI/ADR-RES ovarian.

In the case of `CCCCN(CCCC)CCC(C)(O)c1cc2ccccc2c2ccccc12` (configuration not stated), the growth in the assay on SK-MEL-2 melanoma was 122%; with EKVX NSCLC, 103%; with UO-31 renal, 50.9%; in the assay on TK-10 renal, 104%; in the assay with ACHN renal, 96.9%; in the assay with CAKI-1 renal, 87.9%. Further, the growth was 83.1% with A498 renal; 42.4% with CCRF-CEM leukemia; 37.5% in the assay with MOLT-4 leukemia; 39.7% in the assay on SR leukemia; 67.3% in the assay on RPMI-8226 leukemia; 92.6% in the assay on OVCAR-8 ovarian. Further, the growth with OVCAR-5 ovarian is 98.6%; in the assay with OVCAR-4 ovarian, 109%; in the assay on SK-OV-3 ovarian, 99.9%; with IGROV1 ovarian, 6.06% (active).

Take `N#Cc1ccc(NC(=O)Nc2ccc(Cc3ccc(NC(=O)Nc4ccc(C#N)cc4)cc3)cc2)cc1`: the growth in the assay with SK-MEL-2 melanoma was 12.8%; in the assay with EKVX NSCLC, 14.5%; in the assay on SN12C renal it was 29.5%; in the assay with TK-10 renal, 48.1%; with ACHN renal it was 31.2%; in the assay with CAKI-1 renal, 48.5%. Further, the growth in the assay on A498 renal is 49.5%; with CCRF-CEM leukemia it was 17.4%; in the assay with MOLT-4 leukemia it was 12.5%; in the assay with RPMI-8226 leukemia, -2.1% (active); in the assay with OVCAR-8 ovarian it was 38.7%; in the assay on OVCAR-5 ovarian, 69.6%. Further, the growth in the assay with OVCAR-4 ovarian was 15%; in the assay with SK-OV-3 ovarian, 68.6%; in the assay with IGROV1 ovarian, 29.6%; in the assay with OVCAR-3 ovarian, 18.8%; in the assay on HS 578T breast it was 47.9%; in the assay on NCI/ADR-RES ovarian, 52.7%.

Consider `CCN(CC)CCCNc1cccc2c(SCc3ccccc3)ccnc12`, for which the growth is 114% in the assay with SK-MEL-2 melanoma; 63.5% in the assay on EKVX NSCLC; -9.99% (active) in the assay with UO-31 renal; 63.7% in the assay on TK-10 renal; 102% in the assay on ACHN renal; 58.8% with CAKI-1 renal. Besides, the growth was 75.7% in the assay on A498 renal; -26.1% (active) in the assay with CCRF-CEM leukemia; -24.2% (active) in the assay with MOLT-4 leukemia; -27.9% (active) with SR leukemia; -39.7% (active) with RPMI-8226 leukemia; 107% in the assay on OVCAR-5 ovarian. For the same molecule, the growth was 104% with OVCAR-4 ovarian; 97.8% with SK-OV-3 ovarian; -40.3% (active) with IGROV1 ovarian; 36.8% in the assay on OVCAR-3 ovarian; 42% in the assay with NCI/ADR-RES ovarian.

The values above are taken from PubChem BioAssay (NCI).
